Reference: PubChem BioAssay AID1347415 (National Center for Advancing Translational Sciences (NCATS), 2020)
Inconclusive results are not listed. Active and inactive are the calls of the source. Calls come from the whole dose curve; as a rule, active = well fitted inhibition curve with a large enough effect; inconclusive = small, poorly fitted or top-dose-only effect; inactive = no such curve, though single readings can be large or run the other way.

Test: qHTS to identify inhibitors of the type 1 interferon - major histocompatibility complex class I in skeletal muscle: tertiary screen by RT-qPCR
Conditions: C25cl48 human myoblasts, IFN-beta, HLA-B RT-qPCR, 24 h; series mostly up to 49.8 µM
Text: Assay Submitter (PI): Travis B. Kinder Ph.D. & James Inglese Ph.D. Assay Development and Screening Technology Laboratory (ADST) National Center for Advancing Translational Sciences (NCATS), Rockville, MD National Institute of Health (NIH), Bethesda, Maryland Idiopathic inflammatory myopathies, collectively referred to as myositis, are a group of rare autoimmune diseases characterized by skeletal muscle inflammation, weakness, and usually accompanied by systemic pathologies of the skin, lungs, or vasculature. Current immunosuppressive therapies and glucocorticoids are often not curative and are accompanied by harsh side effects, especially in children with juvenile myositis. We initiated a drug repurposing and development program to identify more targeted, less toxic therapeutics to treat myositis. Although its cause is not known, muscle from a subset of patients have an abundance of the inflammatory type 1 interferon (IFN) and a down-stream product major histocompatibility complex class I (MHC class I), which are both thought to contribute to damage and weakness. We conducted quantitative high throughput screening (qHTS) on 6,576 compounds (4,679 unique) through a series of cell-based assays to identify those that inhibit the IFN-stimulated expression of MHC class I in muscle precursor cells (myoblasts). The compound identification and evaluation strategy utilized a primary screen with reporter-tagged MHC class I in genome-engineered myoblasts, ATP content counter screen for viability, HLA-ABC immunofluorescence secondary screen, and HLA-B RT-qPCR tertiary screen. To determine if active compounds identified by qHTS in HLA-B HiBit reporter cells, and confirmed by HLA-ABC immunofluorescence, can inhibit the transcription of HLA-B mRNA, compounds were assayed by RT-qPCR. Briefly, 62 compounds identified from primary, counter, and secondary screening as inhibitory with minimal cytotoxicity were dispensed into 384-well plates using acoustic dispensing in a 6-point, 1:7 titration with a high final concentration of 10 uM. Normal immortalized human myoblasts C25cl48 were added to the plate with 4.0 ng/ml human IFN-beta for 24 hours, and cells were harvested and assayed by the Cells-to-Ct kit with TaqMan assays (Thermo Fisher).
PROTOCOL TABLE (as described by Inglese et al., 2007) SEQUENCE No. (e.g., 1, 2, 3, etc.); […] (e.g., Cells, Incubation, Reagent, etc.); VALUE; DESCRIPTION 0; Compounds; 150 nl; Follow-up compounds dispensed at 150 nl/well with Labcyte Echo 655 acoustic dispenser into one Corning white/clear bottom, high base TC 384-well plates (3765) 1a; Cells; 30 uL; Using a p200 manual pipette, seed 780 cells/well into 1 plate in 30 ul/well of iHSKM growth medium without dexamethasone into columns wells A1-A6. […]

Row | SMILES | Potency
1 | N#CCC1(n2cc(-c3ncnc4[nH]ccc34)cn2)CN(C2CCN(C(=O)c3ccnc(C(F)(F)F)c3F)CC2)C1 | 3680 nM (active)
2 | COc1cccc2c1C(=O)c1c(O)c3c(c(O)c1C2=O)C[C@@](O)(C(=O)CO)C[C@@H]3O[C@H]1C[C@H](N)[C@H](O)[C@H](C)O1 | 1040 nM (active)
3 | C=CCNC1=C2C[C@@H](C)C[C@H](OC)[C@H](O)[C@@H](C)/C=C(\C)[C@H](OC(N)=O)[C@@H](OC)/C=C\C=C(/C)C(=O)NC(=CC1=O)C2=O | inactive
4 | C[C@@]12O[C@@H](C[C@]1(O)CO)n1c3ccccc3c3c4c(c5c6ccccc6n2c5c31)CNC4=O | 2600 nM (active)
5 | CCS(=O)(=O)N1CCN(c2ccc(Nc3ncc(C(N)=O)c(NC4CC4)n3)cc2)CC1 | 5830 nM (active)
6 | CN1CCN(Cc2ccc(NC(=O)Nc3ccc(Oc4cc(NC(=O)C5CC5)ncn4)cc3)cc2C(F)(F)F)CC1 | 146 nM (active)
7 | NC(=O)c1cnc2[nH]ccc2c1NC1C2CC3C[C@H]1CC(O)(C3)C2 (some centres not stated) | 1640 nM (active)
8 | CN1CCN(c2cccc(Nc3nc4c(-c5ccc(S(C)(=O)=O)cc5)cccn4n3)c2)CC1 | 8230 nM (active)
9 | CCN(CC)Cc1ccc2cc(COC(=O)Nc3ccc(C(=O)NO)cc3)ccc2c1 | 4130 nM (active)
10 | O=C(/C=C/c1ccc(CN(CCO)CCc2c[nH]c3ccccc23)cc1)NO | 116 nM (active)
11 | Cc1ccc([N+](=O)[O-])cc1S(=O)(=O)N(C)/N=C/c1cnc2ccc(Br)cn12 | 232 nM (active)
12 | Cc1cc(Nc2cc(NC(=O)c3c(Cl)cccc3Cl)ccn2)nc(N)n1 | 4630 nM (active)
13 | C[C@H]1C[C@@H]2[C@H]([C@@H](O)C[C@@]3(C)[C@H]2CC[C@]3(O)C(=O)CO)[C@@]2(C)C=CC(=O)C=C12 | inactive
14 | O=C(Nc1nc2cccc(-c3ccc(CN4CCS(=O)(=O)CC4)cc3)n2n1)C1CC1 | 18400 nM (active)
15 | CC(=O)c1cnc2ccc(-c3cc(Cl)c(O)c(Cl)c3)nc2c1NC1CCC(CN(C)C)CC1 (configuration not stated) | 116 nM (active)
16 | Cc1cc(Nc2nc(N[C@@H](C)c3ncc(F)cn3)ncc2Cl)n[nH]1 | 4130 nM (active)
17 | N#CCNC(=O)c1ccc(-c2ccnc(Nc3ccc(N4CCOCC4)cc3)n2)cc1 | 23200 nM (active)
18 | COc1ccc(-c2nc(N3CCOCC3)c3sc(CN(C)c4ncc(C(=O)NO)cn4)cc3n2)cn1 | 23.2 nM (active)
19 | Cc1[nH]c2ccccc2c1CCNCc1ccc(/C=C/C(=O)NO)cc1 | 29.2 nM (active)

Row | SMILES | Potency
20 | Cc1ccc(NC(=O)NCc2ccc3c(c2)CN(C2CCC(=O)NC2=O)C3=O)cc1Cl (configuration not stated) | inactive
21 | NC(=O)Nc1sc(-c2ccc(F)cc2)cc1C(N)=O | 10400 nM (active)
22 | Cc1cc(O)c(-c2ccc([C@@H](C)CN(C)C)cc2)c2c1[nH]c(=O)c1sccc12 | 51.9 nM (active)
23 | c1cc(Nc2cc(C3CC3)[nH]n2)nc(Nc2ccc3nc[nH]c3c2)n1 | 654 nM (active)
24 | Cc1nc(Nc2n[nH]c3c2CN(C(=O)N[C@H](CN(C)C)c2ccccc2)C3(C)C)c2sccc2n1 | 1840 nM (active)
25 | CC(=O)OCC(=O)[C@@]12OC(C)(C)O[C@@H]1C[C@H]1[C@@H]3C[C@H](F)C4=CC(=O)C=C[C@]4(C)[C@@]3(F)[C@@H](O)C[C@@]12C | inactive
26 | OCCCNc1cc(-c2ccnc(Nc3cccc(Cl)c3)n2)ccn1 | 116 nM (active)
27 | C[C@]12C=CC(=O)C=C1CC[C@@H]1[C@@H]2[C@@H](O)C[C@@]2(C)[C@H]1CC[C@]2(O)C(=O)CO | inactive
28 | CC1=C(CO)C(=O)O[C@@H]([C@@H](C)[C@H]2CC[C@H]3[C@@H]4C[C@H]5O[C@]56[C@@H](O)C=CC(=O)[C@]6(C)[C@H]4CC[C@]23C)C1 | 1300 nM (active)
29 | C=C1C(=O)O[C@@H]2[C@H]3O[C@]3(C)CCC=C(C)CC[C@@H]12 | 16400 nM (active)
30 | CS[C@H]1SC[C@@H]2C(=O)N(C)[C@H](C(C)C)C(=O)OC[C@H](NC(=O)c3cnc4ccccc4n3)C(=O)N[C@H](C)C(=O)N(C)[C@H]1C(=O)N(C)[C@H](C(C)C)C(=O)OC[C@H](NC(=O)c1cnc3ccccc3n1)C(=O)N[C@H](C)C(=O)N2C | inactive
31 | OC1CCC(Oc2cccc3cnc(Nc4ccc5nc[nH]c5c4)nc23)CC1 (configuration not stated) | 654 nM (active)
32 | Cc1ncsc1-c1ccc([C@H](C)NC(=O)[C@@H]2C[C@@H](O)CN2C(=O)[C@@H](NC(=O)COCCCOCCNC(=O)C[C@@H]2N=C(c3ccc(Cl)cc3)c3c(sc(C)c3C)-n3c(C)nnc32)C(C)(C)C)cc1 | inactive
33 | CC(=O)c1ccc2c(c1)c1cc(C(C)=O)ccc1n2CCNC(C)C | 1840 nM (active)
34 | COc1cccc2c1C(=O)c1c(O)c3c(c(O)c1C2=O)C[C@@](O)(/C(CO)=N/NC(=O)CCCCCN1C(=O)C=CC1=O)C[C@@H]3O[C@H]1C[C@H](N)[C@H](O)[C@H](C)O1 | 4630 nM (active)
35 | CC(C)C[C@H](NC(=O)[C@H](CCc1ccccc1)NC(=O)CN1CCOCC1)C(=O)N[C@@H](Cc1ccccc1)C(=O)N[C@@H](CC(C)C)C(=O)[C@@]1(C)CO1 | 1840 nM (active)
36 | N#CC[C@H](C1CCCC1)n1cc(-c2ncnc3[nH]ccc23)cn1 | 1640 nM (active)
37 | Cc1ccc(-c2ncn(-c3ccc(Nc4nccc(-c5cccc(N6CCOCC6)c5)n4)cc3)n2)cn1 | 1460 nM (active)
